Results taken from PubChem BioAssay (EPA / NIEHS).
Where a structure was tested more than once in an assay, its records may differ in their call. Calls of active or inactive are those of the source. Rule for the calls: active = hit-call score of the fitted dose curve at least 0.9, where 1 is the maximum; inactive = score below 0.9.

Read-out: Transforming growth factor beta 1 (TGFb1), TGFB1 (gene 7040)
Assay: BSK_BE3C_TGFb1: BioMAP Diversity Plus: BE3C Assay for Transforming growth factor beta 1 (TGFb1) Biomarker Activity (AID 2283036)
Settings: primary human bronchial epithelial cells; actives raise or lower the signal
Description: BSK_BE3C is a cell-based, multiplexed-readout assay that uses bronchial epithelial cell, a human lung primary cell, with measurements taken at 24 hours after chemical dosing in a 96-well plate.BSK_BE3C_TGFb1 is an assay component measured in the BSK_BE3C assay. It measures TGF-b1 antibody related to regulation of gene expression using ELISA technology.Data from the assay component BSK_BE3C_TGFb1 was analyzed into 1 assay endpoint. This assay endpoint, BSK_BE3C_TGFb1, was analyzed with bidirectional fitting relative to DMSO as the negative control and baseline of activity. Using a type of binding reporter, gain or loss-of-signal activity can be used to understand changes in the signaling as they relate to the gene TGFB1. Furthermore, this assay endpoint can be referred to as a primary readout, because this assay has produced multiple assay endpoints where this one serves a signaling function. To generalize the intended target to other relatable targets, this assay endpoint is annotated to the growth factor intended target family, where the subfamily is transforming growth factor beta.
The levels of cell surface (or secreted, indicated by the prefix "s") biomarker endpoints were measured by ELISA. Overt cytotoxicity to cells in confluent adherent cultures (all systems other than the BT system) was assessed by measuring total protein levels using sulforhodamine B (SRB) staining in parallel cultures at the time of biomarker measurements, indicated as SRB endpoints. For proliferation assays for adherent cell types, individual cell types are cultured at sub-confluence and relative cell numbers quantified by SRB staining at time points optimized for each system (48 h: 3C and CASM3C systems; 72 h: BT and HDF3CGF systems; 96 h: SAg system). SRB was performed by staining cells with 0.1% SRB after fixation with 10% TCA and reading wells at 560 nm.Viability and proliferation of PBMC (T cells) was quantified by Alamar Blue reduction for the SAg and BT systems. For PBMC viability (referred to as PBMC Cytotoxicity within the assay endpoint names), cells were plated (75,000/well in a 96-well plate) and then chemical samples added for 1 h before addition of activators, SEB and TSST-1 (20 ng/mL final concentration each). Cells were incubated for 90 h. Then, Alamar Blue (20 uL/well) (Invitrogen, Cat DAL1100) was added for 6 h, and the plates were read with a fluorescence microplate reader at 546/580 nm (excitation/emission). For PBMC proliferation, cells were plated and activated as above but incubated for only 16 h prior to addition of Alamar Blue. Plates were read after 6 h.

Question: With `O=C(O)C(F)(F)C(F)(F)C(F)(F)C(F)(F)C(F)(F)F` as the compound, how does the outcome read?
Answer: The outcome was “inactive”.

Question: `CCCCCCCCOC(=O)c1ccccc1C(=O)OCCCCCCCC` was tested. Which outcome did it give?
Answer: The outcome was “inactive”.

Question: With `Cc1cc(-c2ccc(N)c(C)c2)ccc1N` as the compound, how does the outcome read?
Answer: Its outcome is “inactive”.

Question: For `CCNc1nc(NC(C)C)nc(SC)n1`, which outcome is on record?
Answer: Its outcome is “inactive”.

Question: With `O=S(=O)(O)C(F)(F)C(F)(F)C(F)(F)C(F)(F)C(F)(F)C(F)(F)F` as the compound, how does the outcome read?
Answer: The outcome was “inactive”.

Question: How did the outcome turn out when `C=CC(N)=O` was run?
Answer: The outcome was “inactive”.

Question: How did the outcome turn out when `Sc1ccccc1` was run?
Answer: Its outcome is “inactive”.

Question: `NS(=O)(=O)C(F)(F)C(F)(F)C(F)(F)C(F)(F)C(F)(F)C(F)(F)C(F)(F)C(F)(F)F` was tested. Which AC50 did it give?
Answer: The AC50 was 10.5 µM (active).

Question: How did the AC50 turn out when `CC(C)(c1ccccc1)c1ccc(O)cc1` was run?
Answer: The AC50 was 33.4 µM (active).

Question: How did the outcome turn out when `C[C@]12CCC(=O)C=C1CC[C@@H]1[C@@H]2CC[C@]2(C)C(=O)CC[C@@H]12` was run?
Answer: Its outcome is “inactive”.

Question: `CCCCCCCCCc1ccc(O)cc1` was tested. Which AC50 did it give?
Answer: Its AC50 is 16.4 µM (active).

Question: With `CN(C)CCO` as the compound, how does the outcome read?
Answer: The outcome was “inactive”.

Question: `CCC(C)(CC)c1cc(NC(=O)c2c(OC)cccc2OC)on1` was tested. Which outcome did it give?
Answer: The outcome was “inactive”.

Question: For `Cc1cccc([N+](=O)[O-])c1`, which outcome is on record?
Answer: The outcome was “inactive”.

Question: How did the outcome turn out when `CCCN(CCC)N=O` was run?
Answer: Its outcome is “inactive”.

Question: `O=C(O)C(F)(F)C(F)(F)C(F)(F)C(F)(F)C(F)(F)C(F)(F)C(F)(F)C(F)(F)C(F)(F)F` was tested. Which AC50 did it give?
Answer: Its AC50 is 10 µM (active).

Question: `CC(c1ccc(O)cc1)(c1ccc(O)cc1)c1ccc(O)cc1` was tested. Which AC50 did it give?
Answer: Its AC50 is 1.92 µM (active).

Question: How did the outcome turn out when `C=CC(=O)NCNC(=O)C=C` was run?
Answer: Its outcome is “inactive”.

Question: `CC#Cc1cc(C)nc(Nc2ccccc2)n1` was tested. Which outcome did it give?
Answer: The outcome was “inactive”.

Question: How did the outcome turn out when `CO/C=C(/C(=O)OC)c1ccccc1COc1cccc(C(F)(F)F)n1` was run?
Answer: The outcome was “inactive”.

Question: Which outcome does the source give for `CC1=C2C[C@H]3[C@@H](CC=C4C[C@@H](O)CC[C@@]43C)[C@@H]2CC[C@]12O[C@@H]1C[C@H](C)CN[C@H]1[C@H]2C` here?
Answer: The outcome was “inactive”.

Question: For `Cc1ccccc1CO[C@@H]1C[C@@]2(C(C)C)CC[C@]1(C)O2`, which outcome is on record?
Answer: The outcome was “inactive”.

Question: For `CC(C)(O)C(=O)Nc1ccc([N+](=O)[O-])c(C(F)(F)F)c1`, which outcome is on record?
Answer: The outcome was “inactive”.

Question: `ClC(Cl)=C(c1ccc(Cl)cc1)c1ccc(Cl)cc1` was tested. Which outcome did it give?
Answer: The outcome was “inactive”.

Question: `CCOP(=S)(OCC)SCSC(C)(C)C` was tested. Which outcome did it give?
Answer: Its outcome is “inactive”.

Question: Which results are given for `Oc1c(Cl)c(Cl)c(Cl)c(Cl)c1Cl`?
Answer: outcome: inactive; AC50: 9.53 µM (active)

Question: `Cc1ccccc1[N+](=O)[O-]` was tested. Which outcome did it give?
Answer: Its outcome is “inactive”.

Question: With `Oc1ccc(Cl)cc1Cl` as the compound, how does the outcome read?
Answer: Its outcome is “inactive”.

Question: Which outcome does the source give for `C[C@]12CCC(=O)C=C1CC[C@@H]1[C@@H]2CC[C@@]2(C)[C@H]1CC[C@]2(C)O` here?
Answer: Its outcome is “inactive”.

Question: How did the outcome turn out when `Nc1ccc(-c2ccc(N)cc2)cc1` was run?
Answer: Its outcome is “inactive”.

Question: `CCOC(=O)C(O)(c1ccc(Cl)cc1)c1ccc(Cl)cc1` was tested. Which outcome did it give?
Answer: Its outcome is “inactive”.

Question: For `COS(=O)(=O)OC`, which outcome is on record?
Answer: The outcome was “inactive”.

Question: For `CCOCCOC(C)=O`, which outcome is on record?
Answer: Its outcome is “inactive”.

Question: How did the outcome turn out when `CCC(=O)O[C@H]1CC[C@H]2[C@@H]3CCC4=CC(=O)CC[C@]4(C)[C@H]3CC[C@]12C` was run?
Answer: The outcome was “inactive”.

Question: For `Clc1ccc(C(Cl)(Cl)Cl)cc1`, which outcome is on record?
Answer: The outcome was “inactive”.

Question: Which outcome does the source give for `CN(C)c1nc(=O)n(C2CCCCC2)c(=O)n1C` here?
Answer: The outcome was “inactive”.

Question: How did the outcome turn out when `c1ccc(-c2ccccc2)cc1` was run?
Answer: Its outcome is “inactive”.

Question: How did the outcome turn out when `Cc1ccc(O)c(C)c1` was run?
Answer: Its outcome is “inactive”.

Question: For `O=NN(c1ccccc1)c1ccccc1`, which outcome is on record?
Answer: The outcome was “inactive”.
